Measured values taken from PubChem BioAssay.
The source made the active and inactive calls.

Tests used:
[1] = optical density shifts of acrAB sulA E. coli – strain DRC41, OD650, 48 h, E. coli filamentation inducer project, primary screen (AID 1152); conditions: higher = more signal, called active from +8 up or from −8 down;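 further: E. coli MC1000 strain DRC41 lacking acrAB efflux pump and sulA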
[2] = probe aLefty1 binding on compound microarray – biochemical, small-molecule microarray, 635/667 nm fluorescence, primary screen (AID 1153); conditions: higher = more signal;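 further: score merges spot fluorescence with signal-to-noise ratio from the scanned slide images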
[3] = plasmodial surface anion channel blockers, osmotic lysis – cell-based, P. falciparum Indochina, OD700, 1 h, primary screen (AID 1154); conditions: P. falciparum Indochina infected RBC osmotic lysis, higher = more signal, called active from +8 up or from −8 down
[4] = plasmodial surface anion channel blockers, osmotic lysis – cell-based, P. falciparum Indochina, OD700, 2 h, primary screen (AID 1155);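 further: lysis reports solute entry through the parasite surface anion channel PSAC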; conditions: P. falciparum Indochina infected erythrocytes, higher = more signal, called active from +8 up or from −8 down
[5] = changes in parasitized red cell lysis, either direction – P. falciparum Indochina, OD700, 3 h, PSAC antagonist project, primary screen (AID 1156); conditions: P. falciparum-infected erythrocytes, osmotic lysis, higher = more signal, called active from +8 up or from −8 down
[6] = plasmodial surface anion channel blockers, osmotic lysis – cell-based, P. falciparum Indochina, OD700, 18 h, primary screen (AID 1157); conditions: P. falciparum Indochina infected erythrocytes, osmotic lysis OD700, 18 h; higher = more signal, called active from +8 up or from −8 down
[7] = S6 kinase pathway phospho-S6 level changes – cell-based, A549, cytoblot, luminescence, serum-stimulated, primary screen (AID 1158); conditions: 5 h, higher = more signal;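 further: serum-stimulated A549 lung adenocarcinoma cells; signal is phosphorylated S6 detected by cytoblot immunostaining with HRP secondary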
[8] = molecular target: NADPH oxidase 2 (Homo sapiens) (UniProt P04839); experiment: compounds shifting NOX2 Amplex Red fluorescence – cell-based, HEK293-NOX2, PMA-stimulated, NOX inhibitor project, primary screen (AID 1159); conditions: 45 min, higher = more signal, called active from +8 up or from −8 down; further: test concentration not given here
NADPH oxidase 2 (Homo sapiens), sequence (P04839 whole entry, looked up): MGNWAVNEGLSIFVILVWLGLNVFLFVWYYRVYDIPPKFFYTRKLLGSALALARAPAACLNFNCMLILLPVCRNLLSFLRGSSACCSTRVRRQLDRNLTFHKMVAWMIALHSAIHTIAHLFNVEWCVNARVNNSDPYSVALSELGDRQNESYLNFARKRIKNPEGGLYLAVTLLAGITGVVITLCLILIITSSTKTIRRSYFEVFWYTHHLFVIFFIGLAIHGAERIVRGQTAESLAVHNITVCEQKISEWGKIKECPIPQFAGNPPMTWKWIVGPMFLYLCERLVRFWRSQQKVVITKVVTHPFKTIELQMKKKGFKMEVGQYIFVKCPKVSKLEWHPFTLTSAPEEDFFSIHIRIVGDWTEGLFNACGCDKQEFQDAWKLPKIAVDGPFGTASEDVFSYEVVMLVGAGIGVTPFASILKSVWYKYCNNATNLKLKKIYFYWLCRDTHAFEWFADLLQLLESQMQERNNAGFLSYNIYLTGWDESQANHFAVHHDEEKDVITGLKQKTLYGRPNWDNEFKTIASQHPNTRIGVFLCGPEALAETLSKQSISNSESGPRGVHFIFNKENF

[9] = molecular target: NADPH oxidase 4 (Homo sapiens) (UniProt Q9NPH5); experiment: compounds shifting NOX4 Amplex Red fluorescence – cell-based, HEK293-NOX4, tetracycline-induced, NOX inhibitor project, primary screen (AID 1160); conditions: HEK293-NOX4, Amplex Red H2O2 fluorescence, 45 min; higher = more signal, called active from +8 up or from −8 down
NADPH oxidase 4 (Homo sapiens), sequence (Q9NPH5 whole entry, looked up): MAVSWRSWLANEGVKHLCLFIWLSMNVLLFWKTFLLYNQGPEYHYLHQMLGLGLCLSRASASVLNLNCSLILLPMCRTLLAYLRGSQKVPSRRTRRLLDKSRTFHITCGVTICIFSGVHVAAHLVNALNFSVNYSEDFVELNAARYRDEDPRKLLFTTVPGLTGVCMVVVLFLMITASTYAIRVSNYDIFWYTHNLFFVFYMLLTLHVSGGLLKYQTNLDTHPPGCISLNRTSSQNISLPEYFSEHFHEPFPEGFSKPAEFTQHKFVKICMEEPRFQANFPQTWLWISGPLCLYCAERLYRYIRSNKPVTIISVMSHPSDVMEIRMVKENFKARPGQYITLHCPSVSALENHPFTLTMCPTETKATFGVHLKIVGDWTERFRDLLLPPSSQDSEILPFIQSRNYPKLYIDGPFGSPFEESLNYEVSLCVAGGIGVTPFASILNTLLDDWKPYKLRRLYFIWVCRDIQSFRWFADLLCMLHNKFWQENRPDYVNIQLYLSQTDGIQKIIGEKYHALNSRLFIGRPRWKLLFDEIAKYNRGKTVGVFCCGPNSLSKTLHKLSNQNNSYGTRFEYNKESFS

[10] = molecular target: NADPH oxidase 5 (Homo sapiens) (UniProt Q96PH1); experiment: compounds shifting NOX5 Amplex Red fluorescence – cell-based, HEK293-NOX5, NOX inhibitor project, primary screen (AID 1161); conditions: HEK293-NOX5, ionomycin, 45 min, higher = more signal
NADPH oxidase 5 (Homo sapiens), sequence (Q96PH1 whole entry, looked up): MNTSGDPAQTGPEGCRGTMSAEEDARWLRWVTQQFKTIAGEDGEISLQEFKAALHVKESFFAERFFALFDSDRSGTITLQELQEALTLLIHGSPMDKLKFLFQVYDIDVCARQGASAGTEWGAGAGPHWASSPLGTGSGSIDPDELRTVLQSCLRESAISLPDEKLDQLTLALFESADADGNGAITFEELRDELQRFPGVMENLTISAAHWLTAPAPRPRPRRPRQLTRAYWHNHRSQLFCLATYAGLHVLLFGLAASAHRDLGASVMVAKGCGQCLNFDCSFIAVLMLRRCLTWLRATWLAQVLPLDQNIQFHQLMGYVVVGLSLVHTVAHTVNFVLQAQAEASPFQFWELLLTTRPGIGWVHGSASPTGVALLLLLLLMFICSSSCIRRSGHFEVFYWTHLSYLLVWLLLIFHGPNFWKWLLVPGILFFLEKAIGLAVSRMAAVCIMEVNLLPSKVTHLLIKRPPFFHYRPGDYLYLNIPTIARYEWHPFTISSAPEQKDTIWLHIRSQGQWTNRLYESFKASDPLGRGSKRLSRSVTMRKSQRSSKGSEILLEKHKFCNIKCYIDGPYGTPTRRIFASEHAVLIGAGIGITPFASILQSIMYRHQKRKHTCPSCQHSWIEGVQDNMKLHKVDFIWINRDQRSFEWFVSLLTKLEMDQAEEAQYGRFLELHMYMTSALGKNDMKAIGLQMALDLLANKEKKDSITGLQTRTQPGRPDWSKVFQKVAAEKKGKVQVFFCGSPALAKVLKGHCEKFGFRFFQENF

| Structure (SMILES) | z-score [1] | composite z-score [2] | z-score [3] | z-score [4] | z-score [5] | z-score [6] | z-score [7] | z-score [8] | z-score [9] | z-score [10] |
| --- | --- | --- | --- | --- | --- | --- | --- | --- | --- | --- |
| O=C1C2C=CC(C(O)c3ccccn3)N(Nc3ccc([N+](=O)[O-])cc3)C2C(=O)N1c1ccccc1 (stereo not given) | -1.5 (inactive) | 0.0768 | 4.59 (inactive) | 1.04 (inactive) | 0.809 (inactive) | 0.509 (inactive) | -0.967 | -0.261 (inactive) | -1.7 (inactive) | -1.62 |
| C=CCC(OC(C)=O)[C@@H]1[C@@H](N(Cc2ccc(-c3ccccc3)cc2)C(=O)Cc2ccc(OC)cc2)c2cc(OCCCO)ccc2N1C(=O)c1ccc2ccccc2c1 (stereo not given in full) | -0.894 (inactive) | -0.529 | 1.23 (inactive) | 0.384 (inactive) | -0.247 (inactive) | 0.41 (inactive) | -0.111 | -0.48 (inactive) | 0.832 (inactive) | 0.808 |
| CC(C)N1CC=CC23O[C@@H]4/C=C\CCCOC(=O)C4[C@H]2C(=O)N(C(C)CO)[C@@H]3C1=O (stereo not given in full) | 2.12 (inactive) | -0.195 | 1.2 (inactive) | 0.0831 (inactive) | 1.07 (inactive) | 0.429 (inactive) | 0.979 | 0.667 (inactive) | 0.142 (inactive) | 0.883 |
| COC(=O)Cn1c(C(=O)N(C)C)cc2c1C[C@H]1CN(C(=O)c3ccccc3)[C@@](Cc3ccccc3)(C(=O)OC)[C@@H]21 | -2.08 (inactive) | 0.155 | -0.424 (inactive) | -0.734 (inactive) | -0.486 (inactive) | -1.31 (inactive) | 0.17 | 0.363 (inactive) | 1.59 (inactive) | -0.11 |
| COc1c(C)cc(-c2cc3c(c(CCc4ccccc4)n2)[Si](C(C)C)(C(C)C)O[C@H]3c2ccccc2)cc1C | -1.05 (inactive) | -0.147 | 4.98 (inactive) | 2.59 (inactive) | 0.576 (inactive) | 1.09 (inactive) | -0.673 | 0.283 (inactive) | 1.11 (inactive) | 0.201 |
| CCCC[C@@H](O)C1=C(C)Cn2c(=O)n(-c3ccccc3)c(=O)n2[C@H]1CO | 3.02 (inactive) | -0.414 | -0.262 (inactive) | -0.957 (inactive) | -0.0398 (inactive) | -2.37 (inactive) | 0.916 | -0.943 (inactive) | 0.216 (inactive) | 0.616 |
| CN1C(=O)C2C=CC(C(O)c3cccs3)N(N(c3ccccc3)c3ccccc3)C2C1=O (stereo not given) | -0.822 (inactive) | 0.25 | 0.929 (inactive) | 1 (inactive) | 0.157 (inactive) | 0.556 (inactive) | -0.967 | -0.915 (inactive) | -1.84 (inactive) | -1.25 |
| CCCCCN1CC=CC23O[C@@H]4/C=C\CCCOC(=O)C4[C@H]2C(=O)N(CCO)[C@@H]3C1=O (stereo not given in full) | 3.1 (inactive) | -0.103 | 0.592 (inactive) | 0.177 (inactive) | -0.608 (inactive) | -0.776 (inactive) | 1.48 | 0.88 (inactive) | 0.261 (inactive) | 2.19 |
| CC(C)(C)OC(=O)CC[C@]1(C(N)=O)N=C(c2ccc(OCCCO)cc2)O[C@H]1c1ccccc1N=[N+]=[N-] | 0.831 (inactive) | 0.267 | 30.5 (active) | 32.4 (active) | 0.697 (inactive) | 2.48 (inactive) | -0.3 | -0.285 (inactive) | 0.324 (inactive) | -1.19 |
| COc1ccc(CCNC(=O)[C@@]2(c3ccc([N+](=O)[O-])cc3)CC(=O)N(C3CCCCC3)[C@@H]2c2ccc(CO)cc2I)cc1 | 0.423 (inactive) | 0.0341 | 11.9 (active) | 1.78 (inactive) | 3.17 (inactive) | 1.04 (inactive) | -0.189 | 1.3 (inactive) | -1.04 (inactive) | 2.21 |
| CC(C)C[C@@H]1NC(=O)[C@H]2C[C@@H](C(=O)O)[C@@H](c3cccc(OCCO)c3)N2C1=O | 0.441 (inactive) | 0.0794 | 6.12 (inactive) | 1.34 (inactive) | -2.36 (inactive) | 0.595 (inactive) | 0.793 | -0.911 (inactive) | -0.69 (inactive) | -0.0644 |
| Cc1ccc(S[C@]2(C(=O)NCc3ccccc3)CC(=O)N(Cc3ccccc3C(F)(F)F)[C@@H]2c2ccc(CO)cc2I)cc1 | 0.852 (inactive) | 0.056 | 5.8 (inactive) | 0.943 (inactive) | 0.836 (inactive) | 0.279 (inactive) | 0.316 | 0.708 (inactive) | -1.5 (inactive) | 1.11 |
| [N-]=[N+]=Nc1ccccc1C[C@@]1(C(=O)NCc2ccccc2)N=C(c2ccc(OCCCO)cc2)O[C@@H]1c1ccccc1 | 0.0295 (inactive) | 1.43 | 27.6 (active) | 17.3 (active) | 1.4 (inactive) | 2.09 (inactive) | 0.308 | -1.67 (inactive) | -0.0758 (inactive) | -1.1 |
| C=CCOC(=O)[C@H]1[C@@H]2C(=O)O[C@@H](c3ccccc3)[C@@H](c3ccccc3)N2[C@@H](c2ccc(OCCOC(=O)[C@H]3C[C@H]4C(=O)NCC(=O)N4[C@H]3c3ccc(O)cc3)cc2)[C@]12C(=O)Nc1ccccc12 | 0.141 (inactive) | 1.09 | 2.42 (inactive) | 1.3 (inactive) | 2.3 (inactive) | 0.987 (inactive) | -0.295 | 2.06 (inactive) | -0.365 (inactive) | 0.00131 |
| C=C[C@@H](CO)NS(=O)(=O)c1ccc(Br)cc1 | 3.75 (inactive) | -0.239 | -0.398 (inactive) | -0.68 (inactive) | -1.12 (inactive) | -1.81 (inactive) | 1.36 | 0.908 (inactive) | 1.05 (inactive) | 1.44 |
| CC(C)N1C(=O)[C@@]2(Cc3ccccc31)c1ccccc1C(=O)N(Cc1ccccc1C(F)(F)F)[C@H]2c1ccc(CO)cc1 | -0.49 (inactive) | -0.853 | 0.382 (inactive) | 0.596 (inactive) | 0.238 (inactive) | 0.501 (inactive) | -0.0346 | 0.449 (inactive) | -1.18 (inactive) | 0.56 |
| COc1cc(Cc2cc3c(c(-c4ccccc4)n2)[Si](C(C)C)(C(C)C)OC3)cc(OC)c1OC | 0.752 (inactive) | 0.0299 | 1.62 (inactive) | 0.702 (inactive) | 0.84 (inactive) | 0.332 (inactive) | 0.159 | 1.04 (inactive) | 0.424 (inactive) | 0.0407 |
